According to PubChem BioAssay (Tox21):
“And” between values parts separate entries of the source, which are not always exact repeats. Equal entries are not always repeated. Records with an inconclusive call do not appear. The source holds several records for some structures; these can differ, active in one and inactive in another. The source made the active and inactive calls. Unless noted, calls come from the whole dose curve; as a rule, active = well fitted curve in the direction sought with a large enough effect in the repeat runs; inconclusive = weak or mixed curves; inactive = no such curve, though single readings can be large; an effect the other way counts as inactive or inconclusive.

Columns and labels:
[1] = qHTS assay to identify small molecule antagonists of the glucocorticoid receptor (GR) signaling pathway - cell viability counter screen (AID 720693); note: nearly all actives have a fitted effect of over 55% in size
[2] = qHTS assay for identifying genotoxic compounds that show differential cytotoxicity against isogenic chicken DT40 cell lines with known DNA damage response pathways - wild type cell line (AID 743012); note: nearly all actives have a fitted effect of over 60% in size; note: potency is the fitted concentration of half-maximal effect
Method in brief: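 Luminescent ATP viability signal (CellTiter-Glo, 30 min RT) recorded after wild type DT40 cells were incubated with compounds for 40 h at 37 C/5% CO2.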

[3] = qHTS assay for identifying genotoxic compounds that show differential cytotoxicity against isogenic chicken DT40 cell lines with known DNA damage response pathways - Rev3 mutant cell line (AID 743014); note: nearly all actives have a fitted effect of over 55% in size; note: potency is the fitted concentration of half-maximal effect
[4] = qHTS assay for identifying genotoxic compounds that show differential cytotoxicity against isogenic chicken DT40 cell lines with known DNA damage response pathways - Rad54/Ku70 mutant cell line (AID 743015); note: potency is the fitted concentration of half-maximal effect; nearly all actives have a fitted effect of over 60% in size
[5] = qHTS assay to identify small molecule antagonists of the androgen receptor (AR) signaling pathway using the MDA cell line - cell viability counter screen (AID 743041; note: nearly all actives have a fitted effect of over 45% in size)
Method in brief: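 Using the breast carcinoma line MDA-kb2 AR-luc, test chemicals were co-incubated with R1881 for 16 h; CellTiter-Fluor reagent, added at 15.5 h, provided a fluorescence measure of live cells.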

[6] = qHTS assay to identify small molecule antagonists of the thyroid receptor (TR) signaling pathway (AID 743065); note: nearly all actives have a fitted effect of over 55% in size; note: potency is the fitted concentration of half-maximal effect
Method in brief: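 Antagonism measured as loss of luciferase signal in GH3 cells stably carrying a TRE-luciferase reporter, co-treated with compound and T3 (1 nM final) for 23.5 h at 37 C. Viability was read in the same well by CellTiter-Fluor.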

[7] = system: thyroid hormone receptor (rat, GH3 cells); assay: qHTS assay to identify small molecule agonists of the thyroid receptor (TR) signaling pathway (AID 743066; calls by dose curve)
[8] = target: Estrogen receptor (Homo sapiens) (UniProt P03372); assay: qHTS assay to identify small molecule antagonists of the estrogen receptor alpha (ER-alpha) signaling pathway (AID 743069; active = well fitted curve in the direction sought with a large enough effect in the signal ratio in the repeat runs, not every such curve was filed as active; the % refers to the signal ratio)
Method in brief: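 Fluorescence intensity from a beta-lactamase FRET substrate served as the read-out. Cells: HEK293 with stably integrated ER-alpha-UAS-bla reporter. Agonist 17beta-estradiol was co-added with compounds; incubation 18 hr at 37C, substrate 2 hr at room temperature.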

[9] = target: Estrogen receptor (Homo sapiens) (UniProt P03372); assay: qHTS assay to identify small molecule agonists of the estrogen receptor alpha (ER-alpha) signaling pathway (AID 743075; calls by dose curve)
[10] = target: Estrogen receptor (Homo sapiens) (UniProt P03372); assay: qHTS assay to identify small molecule agonists of the estrogen receptor alpha (ER-alpha) signaling pathway using the BG1 cell line (AID 743079); conditions: BG1Luc4E2 cells, ERE-luciferase agonist, 22 h; activation: at 70.3 µM (top of the series); note: nearly all actives have a fitted effect of over 20% in size; note: potency is the fitted concentration of half-maximal effect
[11] = qHTS assay to identify small molecule antagonists of the estrogen receptor alpha (ER-alpha) signaling pathway using the BG1 cell line (AID 743080; calls by dose curve;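 note: BG1 cells stimulated with 17beta-estradiol alongside compound; nearly all actives have a fitted effect of over 25% in size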)
Method in brief: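 Readout is ONE-Glo luminescence, taken 30 min at room temperature after reagent addition, preceded by a CellTiter-Fluor viability read; BG1-Luc-4E2 cells had received compound and 17beta-estradiol for 21.5 h at 37 C.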

Aromatase (Homo sapiens) = Aromatase (Homo sapiens) (UniProt P11511); assay: qHTS assay to identify aromatase inhibitors (AID 743083); note: nearly all actives have a fitted effect of over 55% in size
[12] = qHTS assay to identify small molecule antagonists of the androgen receptor (AR) signaling pathway - cell viability counter screen (AID 743033; note: nearly all actives have a fitted effect of over 45% in size)
[13] = qHTS assay to identify small molecule antagonists of the estrogen receptor alpha (ER-alpha) signaling pathway - cell viability counter screen (AID 743074; calls by dose curve; note: nearly all actives have a fitted effect of over 45% in size)
[14] = qHTS assay to identify small molecule antagonists of the estrogen receptor alpha (ER-alpha) signaling pathway using the BG1 cell line - cell viability counter screen (AID 743081);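 note: compound given together with 17beta-estradiol as the ER stimulus; nearly all actives have a fitted effect of over 45% in size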
[15] = qHTS assay to identify small molecule antagonists of the thyroid receptor (TR) signaling pathway - cell viability counter screen (AID 743064); note: nearly all actives have a fitted effect of over 50% in size; note: potency is the fitted concentration of half-maximal effect
Method in brief: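 CellTiter-Fluor readout, 30 min at 37 °C/5% CO2, following 23.5 h incubation of GH3.TRE-Luc cells with test compound and 1 nM T3 (final).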

Measured: Potency

Chain of Estrogen receptor (Homo sapiens) (P03372 whole entry, looked up): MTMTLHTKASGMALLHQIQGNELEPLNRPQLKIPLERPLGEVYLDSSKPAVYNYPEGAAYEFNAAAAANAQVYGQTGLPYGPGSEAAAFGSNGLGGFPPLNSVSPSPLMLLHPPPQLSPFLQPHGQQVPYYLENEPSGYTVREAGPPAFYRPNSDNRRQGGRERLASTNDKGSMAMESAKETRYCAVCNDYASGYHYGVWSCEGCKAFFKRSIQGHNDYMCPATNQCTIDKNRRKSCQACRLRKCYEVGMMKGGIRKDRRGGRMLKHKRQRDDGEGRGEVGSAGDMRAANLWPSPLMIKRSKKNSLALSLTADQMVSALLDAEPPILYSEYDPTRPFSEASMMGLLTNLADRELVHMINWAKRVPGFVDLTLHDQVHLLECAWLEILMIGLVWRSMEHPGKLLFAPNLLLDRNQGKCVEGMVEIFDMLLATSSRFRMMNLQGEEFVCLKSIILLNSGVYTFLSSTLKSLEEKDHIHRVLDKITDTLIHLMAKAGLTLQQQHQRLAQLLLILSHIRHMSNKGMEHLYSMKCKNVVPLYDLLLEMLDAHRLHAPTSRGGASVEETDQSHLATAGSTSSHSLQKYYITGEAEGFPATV
Chain of Aromatase (Homo sapiens) (P11511 whole entry, looked up): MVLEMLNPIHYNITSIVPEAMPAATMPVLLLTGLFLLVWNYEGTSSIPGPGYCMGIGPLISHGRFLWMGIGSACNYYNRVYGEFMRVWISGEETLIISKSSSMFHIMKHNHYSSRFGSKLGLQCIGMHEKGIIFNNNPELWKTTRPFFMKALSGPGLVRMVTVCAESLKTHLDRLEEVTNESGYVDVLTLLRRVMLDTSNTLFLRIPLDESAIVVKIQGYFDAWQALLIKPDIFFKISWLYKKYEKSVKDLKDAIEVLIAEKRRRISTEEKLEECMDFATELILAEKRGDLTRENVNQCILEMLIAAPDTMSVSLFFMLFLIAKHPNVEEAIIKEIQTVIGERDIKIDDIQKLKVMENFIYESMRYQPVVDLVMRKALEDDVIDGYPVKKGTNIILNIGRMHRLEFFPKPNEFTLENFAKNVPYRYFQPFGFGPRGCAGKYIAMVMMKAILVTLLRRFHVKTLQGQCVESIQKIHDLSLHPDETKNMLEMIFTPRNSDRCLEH

COc1cc([C@@H]2c3cc4c(cc3C(O[C@@H]3O[C@@H]5CO[C@@H](C)O[C@H]5[C@H](O)[C@H]3O)C3COC(=O)[C@@H]32)OCO4)cc(OC)c1OP(=O)(O)O (some centres not stated)
active: [2] 531 nM and 750 nM | [3] 1.68 µM and 2.37 µM | [4] 53.1 nM and 75 nM | [6] 11.9 µM
11.9 µM (active) and inactive: [10]
not listed: [12] | [13] | [14] | [15]
inactive: all other assays above

O=C(NNCS(=O)(=O)O)c1ccncc1
not listed: [4] | [15]
inactive: all other assays above

CC(C)(C)NC[C@H](O)COc1ccccc1C1CCCC1
active: [2] 6.39 µM | [3] 10.1 µM | [15] 9.02 µM | [6] 12.7 µM
not listed: [4] | [7] | [14]
inactive: all other assays above

CCCC(=O)Nc1c(I)cc(I)c(CC(CC)C(=O)O)c1I (configuration not stated)
not listed: [4] | [6] | [14] | [15]
inactive: all other assays above

C=CCSSSCC=C
active: [10] 29.8 µM
not listed: [4] | [15]
inactive: all other assays above

CCC(=O)O[C@@H]1CC(=O)O[C@H](C)C/C=C/C=C/[C@H](O)[C@H](C)C[C@H](CC=O)[C@H](O[C@@H]2O[C@H](C)[C@@H](O[C@H]3C[C@@](C)(O)[C@@H](OC(=O)CC)[C@H](C)O3)[C@H](N(C)C)[C@H]2O)[C@H]1OC
inactive: [1] | [2] | [3] | [12] | [5] | [13] | [14] | Aromatase (Homo sapiens)

CC(CN1c2ccccc2Sc2cccnc21)N(C)C (configuration not stated)
active: [2] 29.8 µM
not listed: [4] | [6] | [8] | [9] | [15]
inactive: all other assays above

CO[C@H]1[C@@H](O)[C@H](N)[C@@H](O[C@H]2O[C@H]([C@H](C)N)CC[C@H]2N)[C@H](O)[C@@H]1N(C)C(=O)CN
active: [10] 33.5 µM
not listed: [4] | [12] | [13]
inactive: all other assays above
